Experimental findings from the supplement of paper PMC3484114 are described below.

± gives the standard deviation.

The assay relates to OVCAR-3-derived ovarian cancer stem-like cells (spheroids). Nature of the assay: cell growth relative to untreated control; higher = more growth (less inhibition). Conditions: 2.29 µM; 96 h. An outline of the steps:
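Viability of stem-like cells from OVCAR-3 spheroids was assessed with TOX8 resazurin fluorescence at ex 560/em 590 nm. The cells had been trypsin-dissociated, seeded at 50,000 cells/mL in stem cell medium in ultra-low attachment 96-well plates and preincubated 24 h, then treated with compounds at 2.29 uM for 96 h at 37°C, 5% CO2, in 4 replicate wells, with fluorescence read after 4 h. Results were converted to percent growth against untreated wells after blank subtraction and Grubbs outlier removal.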
In turn, `CCOC(=O)/C=C/c1c(C)[nH]c(=O)[nH]c1=O` returned a cell growth of 91.2 ± 25%.

Regarding `CCOc1cccc(/C=N/N=C2\C(=O)Nc3c(Cl)cc(Cl)cc32)c1O`, the cell growth came out at 85.4 ± 13%.

As for `NC(=S)N/N=C/c1ccc(OC(=O)COc2ccccc2Cl)cn1`, the cell growth is 90.5 ± 27%.

As for `NC(=O)N/N=C1\CC2C3CC4C2C4C13` (centres undefined), the cell growth came out at 106 ± 20%.

On to `CCCC[S+]([O-])CC(CO)NC(=O)/C=C\c1c(C)[nH]c(=O)[nH]c1=O` (centres undefined), for which the cell growth turned out to be 105 ± 28%.

`COc1nc(N)nc2nc[nH]c12`: the cell growth came out at 91.9 ± 17%.

For `COc1c(O[C@@H]2O[C@H](CO)[C@@H](O)[C@H](O)[C@H]2O)cc2c(c1OC)-c1ccc(OC)c(=O)cc1[C@@H](NC(C)=O)CC2`, the cell growth came out at 119 ± 20%.

Compound `CC1(C)CCCC2(C)C3=C(CCC12)C(=O)OC3` (centres undefined) had a cell growth of 84.4 ± 24%.

Take `CC(=O)N(C)c1ccc(Nc2cc(C)[nH]c3ccc4ncnc4c23)cc1`: the cell growth stood at 81.9 ± 23%.

In turn, `CC[n+]1c(-c2ccccc2)c2cc(N)ccc2c2ccc(N)cc21` registered a cell growth of 15 ± 9.7%.

Compound `CN1CCCC2C(c3ccccc3)C(C3=NCCCC3)C(c3ccccc3)CC21` (centres undefined) showed a cell growth of 110 ± 27%.

As to `N#CC(c1ccccc1)N(CCCCCCN(C(=O)c1ccccc1)C(C#N)c1ccccc1)C(=O)c1ccccc1` (centres undefined), the cell growth was found to be 122 ± 23%.

Turning to `Nc1ccc2c(c1)S(=O)(=O)c1cc(N)ccc1-2`, the cell growth was 112 ± 21%.

`CC(C)(C)OC(=O)NC(Cc1ccccc1)C(=O)OCN1C(=O)C2C3C=CC(C2C1=O)C1C2C(=O)N(COC(=O)C(Cc4ccccc4)NC(=O)OC(C)(C)C)C(=O)C2C31` (centres undefined): the cell growth turned out to be 109 ± 26%.

The compound `Cc1[nH]c(=O)nc(N/N=C/c2ccc(Cl)cc2)c1C(=O)Nc1ccc(Cl)cc1` registered a cell growth of 63.1 ± 11%.

The compound `O=C(Nc1ccccc1-c1nn(C(=S)Nc2ccccc2)c(=S)n(C(=S)Nc2ccccc2)c1=O)C(F)(F)F` gave a cell growth of 84.8 ± 15%.

Consider `N#CC1(C#N)C2C=CC(c3coc4cccc2c34)C1(C#N)C#N` (centres undefined), for which the cell growth amounted to 20.9 ± 5.5%.

On to `C=C1C(=O)C23CC[C@@H]4C(C)(C(=O)OC)CCCC4(C)[C@@H]2CCC1(O)C3` (some centres undefined), for which the cell growth was found to be 13 ± 5.5%.

As to `O=S(=O)(c1cccc(N=C=S)c1)c1cccc(N=C=S)c1`, the cell growth came to 111 ± 11%.

Turning to `S=C(Nc1ccccc1)N(/N=C/C=C/c1ccccc1)c1nnc(-c2ccccc2)c(-c2ccccc2)n1`, the cell growth was 132 ± 57%.

Regarding `CN(C)c1cccc(/C=C(\C#N)c2ccccc2)c1`, the cell growth is 66.6 ± 7.2%.

`OCc1ccc(-c2ccc(-c3ccc(CO)s3)o2)s1` displayed a cell growth of 92.2 ± 21%.

`N#CC(=S)Nc1ccc(Cl)c(Cl)c1` yielded a cell growth of 90.6 ± 12%.

The compound `CC(/C=C/C(O)=C1/C(=O)CNC1=O)=C\[C@@H](C)[C@H]1O[C@]2(C)O[C@@H](C(=O)[C@@H]3O[C@@]32C)[C@@H]1C` gave a cell growth of 60.3 ± 14%.

Regarding `CN1CCN(CCSC2Cc3cc(Cl)ccc3Sc3ccccc32)CC1` (centres undefined), the cell growth came out at 151 ± 26%.

As to `Cc1cn(C2CC(O)C(CO)O2)c(=O)[nH]c1=O` (centres undefined), the cell growth turned out to be 92.3 ± 10%.

`COc1cc2cc(c1Cl)N(C)C(=O)C[C@H](OC(=O)[C@H](C)N(C)C(C)=O)[C@]1(C)O[C@H]1[C@H](C)[C@@H]1C[C@@](O)(NC(=O)O1)[C@H](OC)/C=C/C=C(\C)C2` had a cell growth of 22.5 ± 4.8%.

The compound `O=C(NC(=O)c1c(Cl)nc2sccn12)Nc1ccc(Cl)cc1` returned a cell growth of 136 ± 25%.

`O=c1cnn(C2OC(CO)C(O)C2O)c(=S)[nH]1` (centres undefined) came in with a cell growth of 100 ± 24%.

For `COc1cc(-c2cc(=O)c3c(OC)c(OC)c(OC)c(OC)c3o2)cc(OC)c1OC`, the cell growth is 79 ± 21%.

In turn, `CCN(CC)CCNc1ccc(C)c2sc3ccccc3c(=O)c12` showed a cell growth of 77.7 ± 26%.

`CN(C)C(=O)c1cccc(COc2ccc(N3C(N)=NC(N)=NC3(C)C)cc2Cl)c1` gave a cell growth of 76 ± 15%.

As to `CC12CC(Br)(Br)C(=O)C3C1CCCC32`, the cell growth is 159 ± 19%.

Take `O=C1C(=O)c2ccccc2C(O)=C1CC=C(Cl)Cl`: the cell growth came to 92.3 ± 30%.

As for `CCOC(=O)CCn1ncc(Cl)c(Cl)c1=O`, the cell growth was found to be 74.8 ± 21%.

Compound `Cc1cc(Cl)cc2c1NC(=O)C2(O)C(C(=O)c1ccccc1)c1ccccc1` (centres undefined) returned a cell growth of 94.9 ± 12%.

Turning to `CNC(=S)N/N=C/c1ccc([N+](=O)[O-])s1`, the cell growth came out at 87.9 ± 21%.

As to `N=C1C=C(N)C(=O)c2[nH]c(=O)ccc21`, the cell growth came to 95.3 ± 55%.

`CCCCCCCCCCCCCCCCCCOP(=O)([O-])OCC[N+](C)(C)C` registered a cell growth of 51.1 ± 16%.
